For some assays here: Potency and affinity values are given separately. The source made the active and inactive calls. Unless noted, how the calls were made is not given here.
Tests used:
[1] = antimalarial activity against Dd2 strain (AID 2302;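 active means growth inhibition above 50% at the single 2 µM test dose, taken to imply half-maximal potency below 2 µM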;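 further: 0% = DMSO untreated growth and 100% = chloroquine plus artemisinin killed control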); details: P. falciparum Dd2 in RBCs, LDH growth readout, 72 h; at 2 µM; stronger effect = higher value
[2] = human hepatoma cell viability loss – ATP luminescence, cytotoxicity control for P. falciparum antimalarial project, primary screen (AID 2303;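 active means inhibition above 50%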;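 further: 0% = DMSO wells and 100% = digitonin-killed cells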); details: HepG2 viability, 24-48 h, at 10 µM, stronger effect = higher value
[3] = target: L-lactate dehydrogenase (Plasmodium falciparum (isolate CDC / Honduras)) (UniProt Q27743); test: PfLDH activity inhibition – cell lysate, 3D7 strain, counter-screen for P. falciparum growth inhibition project (AID 2304);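 further: 0% = vehicle and 100% = reference inhibitor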; details: P. falciparum 3D7 crude extract, LDH APAD/NBT absorbance; at 2 µM; stronger effect = higher value
Sequence of L-lactate dehydrogenase (Plasmodium falciparum (isolate CDC / Honduras)) (Q27743 whole entry, looked up): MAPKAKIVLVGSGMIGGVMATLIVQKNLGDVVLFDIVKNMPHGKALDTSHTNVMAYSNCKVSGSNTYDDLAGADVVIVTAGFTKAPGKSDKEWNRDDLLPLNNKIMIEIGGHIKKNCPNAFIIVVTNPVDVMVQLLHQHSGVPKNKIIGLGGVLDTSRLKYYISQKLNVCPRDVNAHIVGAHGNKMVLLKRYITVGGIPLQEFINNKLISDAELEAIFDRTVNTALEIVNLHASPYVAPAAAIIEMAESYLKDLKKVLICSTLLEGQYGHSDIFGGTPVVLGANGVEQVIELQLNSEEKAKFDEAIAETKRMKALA

[4] = inhibition of 3D7 malaria parasite growth – strain 3D7 (AID 2306);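 further: 0% = DMSO wells and 100% = chloroquine plus artemisinin control wells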; details: P. falciparum 3D7 erythrocytic growth, LDH absorbance, 72 h; at 2 µM; stronger effect = higher value
[5] = target: Calcium-dependent protein kinase 1 (Plasmodium falciparum (isolate 3D7)) (UniProt P62344); test: PfCDPK1 kinase inhibitors, biochemical, TCAMS library (AID 1159585; cut-off not given, nearly all actives have IC50 up to about 0.98 µM;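 further: inhibitors leave more ATP so luminescence rises with inhibition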); details: recombinant PfCDPK1, Kinase-Glo ATP depletion luminescence
Sequence of Calcium-dependent protein kinase 1 (Plasmodium falciparum (isolate 3D7)) (P62344 whole entry, looked up): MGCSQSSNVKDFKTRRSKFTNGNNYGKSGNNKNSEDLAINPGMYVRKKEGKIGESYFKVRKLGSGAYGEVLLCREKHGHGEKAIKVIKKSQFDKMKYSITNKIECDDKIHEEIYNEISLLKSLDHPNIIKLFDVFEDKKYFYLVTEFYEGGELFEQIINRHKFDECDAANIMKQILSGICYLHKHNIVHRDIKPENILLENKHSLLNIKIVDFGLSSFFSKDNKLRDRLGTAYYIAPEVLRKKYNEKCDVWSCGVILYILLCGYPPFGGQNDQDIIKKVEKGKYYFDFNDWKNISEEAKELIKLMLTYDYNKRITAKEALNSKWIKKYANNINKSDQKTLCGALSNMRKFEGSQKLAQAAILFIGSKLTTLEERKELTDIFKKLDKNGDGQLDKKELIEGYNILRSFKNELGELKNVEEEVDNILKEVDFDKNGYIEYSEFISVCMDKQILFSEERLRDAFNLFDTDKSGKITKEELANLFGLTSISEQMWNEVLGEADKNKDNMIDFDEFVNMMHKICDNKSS

[6] = target: Plasmodium falciparum protein kinase 6 (PK6, PF3D7_1337100) (UniProt Q8IDW1); test: PfPK6 kinase inhibitors, biochemical, TCAMS library (AID 1159586); details: recombinant PfPK6, Kinase-Glo ATP depletion luminescence
Sequence of Plasmodium falciparum protein kinase 6 (PK6, PF3D7_1337100) (Q8IDW1 1-305): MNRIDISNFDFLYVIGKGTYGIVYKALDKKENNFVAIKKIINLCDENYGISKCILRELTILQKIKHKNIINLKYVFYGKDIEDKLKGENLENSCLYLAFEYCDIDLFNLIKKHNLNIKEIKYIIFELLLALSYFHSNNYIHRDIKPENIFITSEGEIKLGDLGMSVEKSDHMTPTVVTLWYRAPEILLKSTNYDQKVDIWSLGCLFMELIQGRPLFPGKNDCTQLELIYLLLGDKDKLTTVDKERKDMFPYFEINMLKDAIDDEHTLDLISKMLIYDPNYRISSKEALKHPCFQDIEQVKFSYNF

[7] = target: Protein kinase 7 (PK7), Plasmodium falciparum 3D7 (PF3D7_0213400) (UniProt Q7YTF7); test: inhibition of Plasmodium PK7 catalytic activity – biochemical, TCAMS antimalarial set, Kinase-Glo luminescence (AID 1159587); details: recombinant PfPK7, Kinase-Glo ATP depletion luminescence
Sequence of Protein kinase 7 (PK7), Plasmodium falciparum 3D7 (PF3D7_0213400) (Q7YTF7 1-343): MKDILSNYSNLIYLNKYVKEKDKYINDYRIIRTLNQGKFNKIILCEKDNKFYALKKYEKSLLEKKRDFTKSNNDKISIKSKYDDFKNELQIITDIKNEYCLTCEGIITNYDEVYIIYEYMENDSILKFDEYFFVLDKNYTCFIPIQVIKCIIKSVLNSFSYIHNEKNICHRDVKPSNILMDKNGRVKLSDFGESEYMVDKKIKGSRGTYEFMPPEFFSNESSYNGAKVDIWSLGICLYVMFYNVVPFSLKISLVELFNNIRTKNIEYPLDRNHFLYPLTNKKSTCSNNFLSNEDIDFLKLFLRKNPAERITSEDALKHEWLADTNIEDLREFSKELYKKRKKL

[8] = target: Calcium-dependent protein kinase 4 (Plasmodium falciparum (isolate 3D7)) (UniProt Q8IBS5); test: PfCDPK4 kinase inhibitors, biochemical, TCAMS library (AID 1159588; cut-off not given, nearly all actives have IC50 up to about 0.91 µM); details: recombinant PfCDPK4, Kinase-Glo ATP depletion luminescence
Sequence of Calcium-dependent protein kinase 4 (Plasmodium falciparum (isolate 3D7)) (Q8IBS5 whole entry, looked up): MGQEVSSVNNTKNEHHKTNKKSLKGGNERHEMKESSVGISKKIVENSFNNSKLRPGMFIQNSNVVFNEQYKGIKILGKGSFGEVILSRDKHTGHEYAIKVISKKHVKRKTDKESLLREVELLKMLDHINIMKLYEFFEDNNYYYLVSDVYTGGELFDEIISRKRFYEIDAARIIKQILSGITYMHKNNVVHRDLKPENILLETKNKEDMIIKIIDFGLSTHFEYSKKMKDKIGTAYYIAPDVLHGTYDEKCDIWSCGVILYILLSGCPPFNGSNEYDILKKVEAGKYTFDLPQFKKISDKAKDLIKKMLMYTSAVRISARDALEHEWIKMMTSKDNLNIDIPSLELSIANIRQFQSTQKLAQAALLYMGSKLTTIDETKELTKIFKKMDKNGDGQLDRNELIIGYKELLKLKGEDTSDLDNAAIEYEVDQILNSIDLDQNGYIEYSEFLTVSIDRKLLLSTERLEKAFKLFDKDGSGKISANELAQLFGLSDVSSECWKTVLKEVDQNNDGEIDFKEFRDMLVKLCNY

Cc1cc(N2CCCC2)nc(/N=C(\N)Nc2cccc(C(F)(F)F)c2)n1
inactive: inhibition [2] 33% | inhibition [3] 1% | outcome [5] | outcome [6] | outcome [7] | outcome [8]
active: growth inhibition [1] 100% | growth inhibition [4] 101%

COc1ccccc1-c1ccc(C(=O)NCC2CCCN(Cc3cccc(C(F)(F)F)c3)C2)s1 (stereo not given)
inactive: growth inhibition [1] 37% | inhibition [2] 18% | inhibition [3] 3% | outcome [5] | outcome [6] | outcome [7] | outcome [8]
active: growth inhibition [4] 81%

Cc1cccc2[nH]c(-c3ccc(-c4cccc(CNCc5cccc(N)c5)c4)cc3)nc12
inactive: inhibition [2] 0% | inhibition [3] -4% | outcome [5] | outcome [6] | outcome [7] | outcome [8]
active: growth inhibition [1] 87% | growth inhibition [4] 101%

CCOc1cc(C)ccc1C1CCN(CCCCNC(=O)c2ccc(-c3ccc(Cl)cn3)cc2)CC1
inactive: growth inhibition [1] 8% | inhibition [2] 19% | inhibition [3] -6% | outcome [5] | outcome [6] | outcome [7] | outcome [8]
active: growth inhibition [4] 94%

CCC(C)NS(=O)(=O)c1ccc2nc(Nc3cccc(SC)c3)n(C(C)C(C)C)c2c1 (stereo not given)
active: growth inhibition [1] 70% | growth inhibition [4] 94%
inactive: inhibition [2] -1% | inhibition [3] 2% | outcome [5] | outcome [6] | outcome [7] | outcome [8]

N#Cc1ccc(-c2nc(CO)c(C(=O)NCCCCN3CCC(c4ccc5c(c4OCC(N)=O)CCCC5)CC3)s2)cc1
active: growth inhibition [4] 92%
inactive: growth inhibition [1] -1% | inhibition [2] 9% | inhibition [3] 4% | outcome [5] | outcome [6] | outcome [7] | outcome [8]

O=C(N[C@@H](CC1CCCCC1)C(=O)NC1CCCCCC1)c1ccc(O)c(-c2ccc(Cl)c(Cl)c2)c1
active: growth inhibition [1] 100% | growth inhibition [4] 99%
inactive: inhibition [2] -3% | inhibition [3] -2% | outcome [5] | outcome [6] | outcome [7] | outcome [8]

CN(C)CCN1CCN(Cc2cccc(-c3csc(-c4nc5ccccc5[nH]4)c3)c2)CC1
inactive: inhibition [2] 28% | inhibition [3] -5% | outcome [5] | outcome [6] | outcome [7] | outcome [8]
active: growth inhibition [1] 97% | growth inhibition [4] 100%

CC(C)(CN1CCCC1)CN(Cc1ccc(-c2ccc(C(F)(F)F)cc2)cc1)C(=O)Cn1c(CCc2cccc(F)c2F)nc(=O)c2ccccc21
active: growth inhibition [1] 64% | inhibition [2] 57% | growth inhibition [4] 97%
inactive: inhibition [3] -3% | outcome [5] | outcome [6] | outcome [7] | outcome [8]

COc1ccc2nccc(NCC3(O)CCC(NCc4cc5c(cn4)OCCO5)CC3)c2n1 (stereo not given)
active: growth inhibition [4] 99%
inactive: growth inhibition [1] 23% | inhibition [2] 15% | inhibition [3] -3% | outcome [5] | outcome [6] | outcome [7] | outcome [8]

S=c1nc(-c2ccccc2)n2ccsc2n1
inactive: growth inhibition [1] 0% | inhibition [2] 3% | inhibition [3] -6% | outcome [5] | outcome [6] | outcome [7] | outcome [8]
active: growth inhibition [4] 95%

COc1ccc2nccc([C@@H](O)CN3[C@@H]4CC[C@H]3CC(NCc3ccc5c(n3)NC(=O)CS5)C4)c2n1 (stereo not given in full)
active: growth inhibition [4] 99%
inactive: growth inhibition [1] 11% | inhibition [2] -1% | inhibition [3] 4% | outcome [5] | outcome [6] | outcome [7] | outcome [8]

Cc1cc(N(C)C2CCN(C)C2)nc(Nc2ccc(Cl)cc2)n1 (stereo not given)
inactive: inhibition [2] 8% | inhibition [3] 0% | outcome [5] | outcome [6] | outcome [7] | outcome [8]
active: growth inhibition [1] 88% | growth inhibition [4] 100%

CCc1ccc(OCCCON2C(N)=NC(N)=NC2(C)C)cc1
active: growth inhibition [1] 95% | inhibition [2] 64% | growth inhibition [4] 95%
inactive: inhibition [3] -8% | outcome [5] | outcome [6] | outcome [7] | outcome [8]

COC(=O)c1cccc(CNCc2cccc(-c3csc(-c4nc5ccccc5[nH]4)c3)c2)c1
active: growth inhibition [4] 102%
inactive: growth inhibition [1] 44% | inhibition [2] -7% | inhibition [3] 0% | outcome [5] | outcome [6] | outcome [7] | outcome [8]

Cc1ccc(NC(=O)c2ccc(-c3cc4cc(Cl)c(Cl)cc4[nH]3)cc2)cc1OCCN1CCCC1
active: growth inhibition [1] 90% | growth inhibition [4] 101%
inactive: inhibition [2] 7% | inhibition [3] -6% | outcome [5] | outcome [6] | outcome [7] | outcome [8]

COc1cc(CCOc2c(C)nc(N)nc2N)cc(OC)c1OC
inactive: growth inhibition [1] -3% | inhibition [3] 4% | outcome [5] | outcome [6] | outcome [7] | outcome [8]
active: inhibition [2] 59% | growth inhibition [4] 93%

CCN(CC)CCCC(C)Nc1c2ccccc2nc2ccc3ccccc3c12 (stereo not given)
active: growth inhibition [1] 89% | growth inhibition [4] 100%
inactive: inhibition [2] 24% | inhibition [3] 1% | outcome [5] | outcome [6] | outcome [7] | outcome [8]

CON=Cc1sc(CNCCCNc2cc(=O)c3ccccc3[nH]2)c(C)c1Br
inactive: inhibition [2] -8% | inhibition [3] -1% | outcome [5] | outcome [6] | outcome [7] | outcome [8]
active: growth inhibition [1] 63% | growth inhibition [4] 96%

Cc1c2c(nn1-c1ccccc1)C(c1ccccc1)N(c1ccccc1)C2=O (stereo not given)
inactive: inhibition [2] 42% | inhibition [3] 1% | outcome [5] | outcome [6] | outcome [7] | outcome [8]
active: growth inhibition [1] 96% | growth inhibition [4] 92%

O=C(c1ccco1)N1CCN(c2nc(-c3ccc(Cl)cc3)nc3ccccc23)CC1
inactive: inhibition [2] 13% | inhibition [3] 5% | outcome [5] | outcome [6] | outcome [7] | outcome [8]
active: growth inhibition [1] 91% | growth inhibition [4] 96%

Cc1cc(F)ccc1[C@H]1C[C@H](N2CCOCC2)CCN1C(=O)N(C)[C@@H](C)c1cc(C(F)(F)F)cc(C(F)(F)F)c1
active: growth inhibition [1] 99% | growth inhibition [4] 100%
inactive: inhibition [2] 4% | inhibition [3] 3% | outcome [5] | outcome [6] | outcome [7] | outcome [8]

Cc1cccc2[nH]c(-c3ccc(-c4ccc(NC(=O)NCc5cccc(F)c5)cc4)s3)nc12
inactive: growth inhibition [1] 43% | inhibition [3] -6% | outcome [5] | outcome [6] | outcome [7] | outcome [8]
active: inhibition [2] 70% | growth inhibition [4] 101%

CNC(=O)/C=C/c1cc(NC(=O)Nc2ccnc3c(Br)cccc23)ccc1OC
inactive: inhibition [2] 12% | inhibition [3] 1% | outcome [5] | outcome [6] | outcome [7] | outcome [8]
active: growth inhibition [1] 68% | growth inhibition [4] 95%

COc1cccc(CCc2c(CCNCCCCCCNCCc3ccccc3)ccc(OC)c2OC)c1
active: growth inhibition [1] 69% | inhibition [2] 100% | growth inhibition [4] 100%
inactive: inhibition [3] 6% | outcome [5] | outcome [6] | outcome [7] | outcome [8]

C[C@@H]1CN(c2cnn(Cc3ccc(NC(=O)Nc4ccc(-c5ccccc5)cc4)cc3)c(=O)c2Cl)C[C@H](C)N1
active: inhibition [2] 82% | growth inhibition [4] 100%
inactive: growth inhibition [1] 46% | inhibition [3] -3% | outcome [5] | outcome [6] | outcome [7] | outcome [8]

Cc1cc(NC(=O)CCCN2CCN(c3cccc(Cl)c3Cl)CC2)ccc1N1CCN(C(C)C)CC1
inactive: inhibition [3] -1% | outcome [5] | outcome [6] | outcome [7] | outcome [8]
active: growth inhibition [1] 53% | inhibition [2] 86% | growth inhibition [4] 102%

CC(CON1C(N)=NC(N)=NC1(C)C)c1ccc(Cl)cc1Cl (stereo not given)
active: growth inhibition [1] 95% | inhibition [2] 64% | growth inhibition [4] 97%
inactive: inhibition [3] 0% | outcome [5] | outcome [6] | outcome [7] | outcome [8]

O=C(NC1CC1)c1ccc(N2CCC(Cc3ccccc3)CC2)nc1
active: growth inhibition [1] 92% | growth inhibition [4] 95%
inactive: inhibition [2] 13% | inhibition [3] 5% | outcome [5] | outcome [6] | outcome [7] | outcome [8]

Cc1ccc(O)cc1Nc1ccnc2cc(-c3nccs3)ccc12
inactive: inhibition [3] 2% | outcome [5] | outcome [6] | outcome [7] | outcome [8]
active: growth inhibition [1] 83% | inhibition [2] 63% | growth inhibition [4] 102%

c1ccc2cc3c(NCCN4CCOCC4)ccnc3cc2c1
active: growth inhibition [1] 98% | growth inhibition [4] 99%
inactive: inhibition [2] -1% | inhibition [3] -1% | outcome [5] | outcome [6] | outcome [7] | outcome [8]

Cc1cccc2[nH]c(-c3ccc(-c4ccc(CNCc5ccccc5)cc4)cc3)nc12
active: growth inhibition [1] 90% | growth inhibition [4] 99%
inactive: inhibition [2] 5% | inhibition [3] -2% | outcome [5] | outcome [6] | outcome [7] | outcome [8]

COc1cc(CCN=C(N)/C=C/c2ccc(Cl)cc2)ccc1Cl
inactive: growth inhibition [1] 16% | inhibition [3] 3% | outcome [5] | outcome [6] | outcome [7] | outcome [8]
active: inhibition [2] 68% | growth inhibition [4] 100%

COc1ccc(NC(=O)Nc2ccc(-c3cccc(-c4nc5c(C)cccc5[nH]4)c3)cc2)cc1
inactive: inhibition [2] 33% | inhibition [3] 4% | outcome [5] | outcome [6] | outcome [7] | outcome [8]
active: growth inhibition [1] 75% | growth inhibition [4] 101%

CN1CCN(CCCN(Cc2csc(-c3ccc(CNCc4ccccc4)cc3)n2)S(=O)(=O)c2ccccc2Cl)CC1
inactive: inhibition [2] 13% | inhibition [3] -5% | outcome [5] | outcome [6] | outcome [7] | outcome [8]
active: growth inhibition [1] 81% | growth inhibition [4] 93%

O=C(c1cnn(-c2ccccc2)c1C(F)(F)F)N1CCN(c2ccnc3cc(Cl)ccc23)CC1
active: growth inhibition [1] 94% | growth inhibition [4] 89%
inactive: inhibition [2] 34% | inhibition [3] 6% | outcome [5] | outcome [6] | outcome [7] | outcome [8]

Cc1[nH]nc2cc(F)c(-c3cc(OC[C@@H](N)Cc4ccccc4)cnc3-c3ccoc3)cc12
active: growth inhibition [4] 95%
inactive: growth inhibition [1] 15% | inhibition [2] 22% | inhibition [3] 6% | outcome [5] | outcome [6] | outcome [7] | outcome [8]

Cc1cc(N2CCCC2)nc(Nc2ccc(NC(=O)Nc3ccccc3)cc2)n1
inactive: inhibition [2] 35% | inhibition [3] 1% | outcome [5] | outcome [6] | outcome [7] | outcome [8]
active: growth inhibition [1] 100% | growth inhibition [4] 99%

Ic1cc(CNC2CCCCC2)ccc1OCc1cccc(COc2ccc(CNC3CCCCC3)cc2I)c1
inactive: growth inhibition [1] 34% | inhibition [2] -1% | inhibition [3] -4% | outcome [5] | outcome [6] | outcome [7] | outcome [8]
active: growth inhibition [4] 93%

CC(=O)Nc1nc(C(=O)Nc2cccc(-c3cccc(-c4nc5ccccc5[nH]4)c3)c2)cs1
inactive: inhibition [2] 31% | inhibition [3] 0% | outcome [5] | outcome [6] | outcome [7] | outcome [8]
active: growth inhibition [1] 82% | growth inhibition [4] 100%

— PubChem BioAssay
